# Assay results published in PubChem BioAssay (Tox21).
# Inconclusive results are not listed. A call without a number means that no potency is given here. Unmarked numbers belong to inactive results. Active and inactive are the calls of the source. Unless noted, calls come from the whole dose curve; as a rule, active = well fitted curve in the direction sought with a large enough effect in the repeat runs; inconclusive = weak or mixed curves; inactive = no such curve, though single readings can be large; an effect the other way counts as inactive or inconclusive.
# Legend:
# [1] = qHTS assay to identify aromatase inhibitors - cell viability counter screen (AID 743084);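 note: cells stimulated with testosterone during compound exposure; nearly all actives have a fitted effect of over 55% in size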; note: potency is the fitted concentration of half-maximal effect
# [2] = molecular target: Peroxisome proliferator-activated receptor gamma (Homo sapiens) (UniProt P37231); experiment: qHTS assay to identify small molecule agonists of the peroxisome proliferator-activated receptor gamma (PPARg) signaling pathway (AID 743094; active = well fitted activation curve with a large enough effect in the signal ratio in the repeat runs, not every such curve was filed as active; the % refers to the signal ratio; note: potency is the fitted concentration of half-maximal effect)
# In short: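 Beta-lactamase FRET fluorescence was the read-out after a 1 h room-temperature substrate step, following 17 h compound treatment at 37C of HEK293H cells expressing a UAS-driven bla reporter responsive to PPARg.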
# [3] = qHTS assay for small molecule agonists of the antioxidant response element (ARE) signaling pathway (AID 743202; active = well fitted activation curve with a large enough effect in the signal ratio in the repeat runs, not every such curve was filed as active; the % refers to the signal ratio; note: potency is the fitted concentration of half-maximal effect)
# In short: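 Compounds delivered in DMSO to ARE-bla HepG2 cells (2,000 cells/well, pre-incubated 5 h) and left 16 h at 37 C. LiveBLAzer B/G FRET substrate then added for 2 h at RT before fluorescence reading.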
# [4] = qHTS assay for small molecule agonists of the antioxidant response element (ARE) signaling pathway - cell viability counter screen (AID 743203; calls by dose curve; note: nearly all actives have a fitted effect of over 55% in size; note: potency is the fitted concentration of half-maximal effect)
# In short: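 HepG2 cells carrying ARE-driven beta-lactamase; 2,000 cells/well; 5 hrs plating; compound pinned from DMSO; 16 hrs 37C/5% CO2; CellTiter-Glo added; 30 min RT; luminescence.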
# [5] = qHTS assay for small molecule activators of the heat shock response signaling pathway - cell viability counter screen (AID 743209); note: nearly all actives have a fitted effect of over 50% in size
# In short: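 Luminescence from CellTiter-Glo, added after the beta-lactamase FRET read, gave the viability signal. Cells were HSE-bla HeLa treated with DMSO-dissolved compounds for 5 h at 37 C following overnight plating.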
# [6] = qHTS assay to identify small molecule agonists of the peroxisome proliferator-activated receptor delta (PPARd) signaling pathway - cell viability counter screen (AID 743211); note: nearly all actives have a fitted effect of over 55% in size; note: potency is the fitted concentration of half-maximal effect
# In short: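 Luminescent ATP viability assay (CellTiter-Glo, 30 min RT) in UAS-bla HEK293H cells carrying the PPAR delta reporter construct, 3000 cells/well, after a 17 h compound treatment at 37 C.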
# [7] = molecular target: Peroxisome proliferator-activated receptor delta (Homo sapiens) (UniProt Q03181); experiment: qHTS assay to identify small molecule agonists of the peroxisome proliferator-activated receptor delta (PPARd) signaling pathway (AID 743212; calls by dose curve; note: potency is the fitted concentration of half-maximal effect)
# In short: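 A PPARd-bla HEK293H line with beta-lactamase under an Upstream Activator Sequence is treated with compounds at 37 C. Substrate loading for 2 h at room temperature precedes the fluorescence measurement.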
# [8] = qHTS assay to identify small molecule antagonists of the peroxisome proliferator-activated receptor delta (PPARd) signaling pathway - cell viability counter screen (AID 743213); note: nearly all actives have a fitted effect of over 50% in size; note: potency is the fitted concentration of half-maximal effect
# In short: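 Viability counter-screen, qHTS format: PPARd-bla HEK293H, L165041 300 nM final, 17 h compound exposure at 37 C, CellTiter-Glo luminescence after 30 min RT.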
# [9] = molecular target: Bile acid receptor (Homo sapiens) (UniProt Q96RI1); experiment: qHTS assay to identify small molecule antagonists of the farnesoid-X-receptor (FXR) signaling pathway (AID 743217; active = well fitted inhibition curve with a large enough effect in the signal ratio in the repeat runs, not every such curve was filed as active; the % refers to the signal ratio; note: potency is the fitted concentration of half-maximal effect)
# In short: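 HEK 293T FXR-UAS-bla, 5000 cells/well; compound + CDCA 50 uM final; 16 h, 37 °C; B/G FRET substrate 2 h RT; fluorescence.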
# [10] = qHTS assay to identify small molecule agonists of the farnesoid-X-receptor (FXR) signaling pathway - cell viability counter screen (AID 743218); note: nearly all actives have a fitted effect of over 45% in size
# In short: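 HEK 293T FXR-bla cells; 5 h pre-incubation, 16 h compound exposure at 37 C; LiveBLAzer substrate 2 h RT, then CellTiter-Glo 30 min RT, luminescence.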
# [11] = molecular target: Bile acid receptor (Homo sapiens) (UniProt Q96RI1); experiment: qHTS assay to identify small molecule agonists of the farnesoid-X-receptor (FXR) signaling pathway (AID 743220; active = well fitted activation curve with a large enough effect in the signal ratio in the repeat runs, not every such curve was filed as active; the % refers to the signal ratio)
# In short: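 Beta-lactamase reporter under UAS control in GeneBLAzer FXR HEK 293T cells (5000/well) measured with LiveBLAzer FRET substrate after 2 h at room temperature. Compound exposure lasted 16 h at 37C.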
# [12] = qHTS assay to identify small molecule antagonists of the farnesoid-X-receptor (FXR) signaling pathway - cell viability counter screen (AID 743221; active = well fitted cell-killing curve with a large enough effect in the repeat runs, not every such curve was filed as active; note: nearly all actives have a fitted effect of over 50% in size; note: potency is the fitted concentration of half-maximal effect)
# In short: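 In GeneBLAzer FXR-UAS-bla HEK 293T cells stimulated with 50 uM chenodeoxycholic acid (final), compounds acted for 16 h at 37 C. Viability was assessed afterwards by CellTiter-Glo luminescence.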
# [13] = molecular target: Vitamin D3 receptor (Homo sapiens) (UniProt P11473); experiment: qHTS assay to identify small molecule agonists of the vitamin D receptor (VDR) signaling pathway (AID 743222; calls by dose curve; note: potency is the fitted concentration of half-maximal effect)
# In short: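 VDR-bla cells, 2,000/well; 4 h preincubation 37C; cpd (DMSO) 16 h; LiveBLAzer B/G substrate 2 h RT; fluorescence intensity read.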
# [14] = molecular target: Vitamin D3 receptor (Homo sapiens) (UniProt P11473); experiment: qHTS assay to identify small molecule antagonists of the vitamin D receptor (VDR) signaling pathway (AID 743223; active = well fitted inhibition curve with a large enough effect in the signal ratio in the repeat runs, not every such curve was filed as active; the % refers to the signal ratio)
# In short: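 Agonist 1alpha,25-dihydroxyvitamin D3 (3 nM in well) was added with each compound to VDR-bla cells preincubated 4 h. Cells stood 16 h at 37C, then FRET substrate 2 h at room temperature; fluorescence intensity recorded.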
# [15] = molecular target: Aryl hydrocarbon receptor (Homo sapiens) (UniProt P35869); experiment: qHTS assay to identify small molecule that activate the aryl hydrocarbon receptor (AhR) signaling pathway (AID 743085); note: nearly all actives have a fitted effect of over 15% in size; note: potency is the fitted concentration of half-maximal effect;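 for activation: HG2L7.5c1 human HepG2 liver cells with stably integrated DRE-driven firefly reporter; series mostly up to about 70 µM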
# In short: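 24 h compound exposure, 37C, HepG2-derived HG2L7.5c1 cells with DRE-responsive luciferase. Readouts: fluorescence viability, then luminescence at room temperature after 30 min.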
# [16] = molecular target: Peroxisome proliferator-activated receptor gamma (Homo sapiens) (UniProt P37231); experiment: qHTS assay to identify small molecule antagonists of the peroxisome proliferator-activated receptor gamma (PPARg) signaling pathway (AID 743191; calls by dose curve; note: nearly all actives have a fitted effect of over 30% in size; note: potency is the fitted concentration of half-maximal effect)
# In short: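 GeneBLAzer PPARg UAS-bla HEK293H cells carrying a UAS-driven beta-lactamase reporter were plated at 3000 cells/well, preincubated 5 h at 37C, then given compound for 17 h at 37C; LiveBLAzer B/G FRET substrate was read after 1 h at room temperature.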
# [17] = qHTS assay to identify small molecule that activate the aryl hydrocarbon receptor (AhR) signaling pathway - cell viability counter screen (AID 743086); note: nearly all actives have a fitted effect of over 45% in size; note: potency is the fitted concentration of half-maximal effect
# In short: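 HepG2-AhR-luc (HG2L7.5c1) cells, 4000/well, were preincubated 5 h at 37C, exposed to compound in qHTS format for 24 hr at 37C, then given CellTiter-Fluor for 30 min; viability was read as fluorescence in the reporter wells.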
# [18] = qHTS assay for small molecule activators of the heat shock response signaling pathway (AID 743210; active = well fitted activation curve with a large enough effect in the signal ratio in the repeat runs, with a control signal flat, not every such curve was filed as active; the % refers to the signal ratio;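 note: HeLa cells with beta-lactamase reporter driven by heat shock elements; series mostly up to about 63 µM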)
# In short: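 Reporter gene assay: HeLa cells stably bearing an HSE-bla construct, compound treatment 5 h at 37 C, LiveBLAzer substrate 2.5 h at RT, fluorescence intensity.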
# [19] = molecular target: Peroxisome proliferator-activated receptor delta (Homo sapiens) (UniProt Q03181); experiment: qHTS assay to identify small molecule antagonists of the peroxisome proliferator-activated receptor delta (PPARd) signaling pathway (AID 743215; active = well fitted inhibition curve with a large enough effect in the signal ratio in the repeat runs, not every such curve was filed as active; the % refers to the signal ratio;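 note: cells stimulated with agonist L165041 at 300 nM final during compound exposure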; note: potency is the fitted concentration of half-maximal effect)
# In short: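 Read-out is beta-lactamase FRET fluorescence, measured 2 h after substrate addition at room temperature. Beforehand, UAS-bla HEK293H cells carrying the PPARd reporter were exposed to compounds with L165041 at 300 nM final for 17 h at 37 C.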
# [20] = qHTS assay to identify small molecule antagonists of the peroxisome proliferator-activated receptor gamma (PPARg) signaling pathway - cell viability counter screen (AID 743194); note: nearly all actives have a fitted effect of over 55% in size
# In short: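 PPARg-UAS-bla HEK293H cells were plated, rested 5 h at 37 C, then treated with compounds plus rosiglitazone (50 nM final) for 17 h at 37 C; viability was then read by CellTiter-Glo luminescence after 30 min at room temperature.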
# Peroxisome proliferator-activated receptor delta (Homo sapiens), sequence (Q03181 whole entry, looked up): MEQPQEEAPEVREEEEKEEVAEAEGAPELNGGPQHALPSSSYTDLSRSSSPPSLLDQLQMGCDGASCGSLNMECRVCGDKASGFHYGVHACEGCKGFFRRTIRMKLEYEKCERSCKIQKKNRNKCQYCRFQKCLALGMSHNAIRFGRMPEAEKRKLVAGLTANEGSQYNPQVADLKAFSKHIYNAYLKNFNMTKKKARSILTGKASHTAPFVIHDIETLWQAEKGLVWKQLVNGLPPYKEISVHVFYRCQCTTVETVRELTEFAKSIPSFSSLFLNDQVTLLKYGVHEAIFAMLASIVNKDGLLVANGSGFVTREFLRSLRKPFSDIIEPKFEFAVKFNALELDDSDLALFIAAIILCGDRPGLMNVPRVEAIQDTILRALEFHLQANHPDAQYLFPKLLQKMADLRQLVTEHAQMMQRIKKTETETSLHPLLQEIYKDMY
# Aryl hydrocarbon receptor (Homo sapiens), sequence (P35869 whole entry, looked up): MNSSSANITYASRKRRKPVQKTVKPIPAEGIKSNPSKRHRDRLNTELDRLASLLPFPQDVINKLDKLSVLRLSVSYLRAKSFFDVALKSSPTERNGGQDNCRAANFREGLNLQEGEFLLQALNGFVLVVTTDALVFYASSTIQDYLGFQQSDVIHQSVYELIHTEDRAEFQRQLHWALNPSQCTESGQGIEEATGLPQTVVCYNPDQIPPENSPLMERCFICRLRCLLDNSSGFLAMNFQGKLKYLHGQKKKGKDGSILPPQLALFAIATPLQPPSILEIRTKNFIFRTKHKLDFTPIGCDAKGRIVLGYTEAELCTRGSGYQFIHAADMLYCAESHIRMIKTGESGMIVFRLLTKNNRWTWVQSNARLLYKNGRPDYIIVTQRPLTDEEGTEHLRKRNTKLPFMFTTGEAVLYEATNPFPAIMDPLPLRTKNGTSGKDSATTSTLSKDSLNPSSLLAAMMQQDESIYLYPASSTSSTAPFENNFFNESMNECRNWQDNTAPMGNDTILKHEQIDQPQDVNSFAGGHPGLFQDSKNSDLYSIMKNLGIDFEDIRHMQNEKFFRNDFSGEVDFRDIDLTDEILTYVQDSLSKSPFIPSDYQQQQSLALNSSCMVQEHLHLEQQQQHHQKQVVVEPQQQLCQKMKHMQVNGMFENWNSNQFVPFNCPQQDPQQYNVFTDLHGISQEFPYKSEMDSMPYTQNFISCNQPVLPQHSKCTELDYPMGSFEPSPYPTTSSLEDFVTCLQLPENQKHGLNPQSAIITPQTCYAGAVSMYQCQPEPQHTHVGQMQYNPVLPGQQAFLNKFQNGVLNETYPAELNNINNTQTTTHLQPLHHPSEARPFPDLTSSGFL
# Peroxisome proliferator-activated receptor gamma (Homo sapiens), sequence (P37231 whole entry, looked up): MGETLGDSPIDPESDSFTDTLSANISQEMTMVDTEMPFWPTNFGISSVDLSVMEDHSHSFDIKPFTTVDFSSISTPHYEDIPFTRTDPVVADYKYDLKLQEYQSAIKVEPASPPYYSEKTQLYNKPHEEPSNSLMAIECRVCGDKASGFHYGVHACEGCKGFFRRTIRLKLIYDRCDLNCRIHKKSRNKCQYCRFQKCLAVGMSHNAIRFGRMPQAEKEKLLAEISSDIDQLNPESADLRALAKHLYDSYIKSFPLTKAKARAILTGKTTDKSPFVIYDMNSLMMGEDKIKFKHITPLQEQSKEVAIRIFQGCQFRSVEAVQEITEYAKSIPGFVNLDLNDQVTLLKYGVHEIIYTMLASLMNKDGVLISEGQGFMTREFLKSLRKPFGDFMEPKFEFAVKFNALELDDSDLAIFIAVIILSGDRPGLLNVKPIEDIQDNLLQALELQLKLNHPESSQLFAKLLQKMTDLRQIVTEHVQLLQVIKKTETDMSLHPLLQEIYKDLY
# Bile acid receptor (Homo sapiens), sequence (Q96RI1 whole entry, looked up): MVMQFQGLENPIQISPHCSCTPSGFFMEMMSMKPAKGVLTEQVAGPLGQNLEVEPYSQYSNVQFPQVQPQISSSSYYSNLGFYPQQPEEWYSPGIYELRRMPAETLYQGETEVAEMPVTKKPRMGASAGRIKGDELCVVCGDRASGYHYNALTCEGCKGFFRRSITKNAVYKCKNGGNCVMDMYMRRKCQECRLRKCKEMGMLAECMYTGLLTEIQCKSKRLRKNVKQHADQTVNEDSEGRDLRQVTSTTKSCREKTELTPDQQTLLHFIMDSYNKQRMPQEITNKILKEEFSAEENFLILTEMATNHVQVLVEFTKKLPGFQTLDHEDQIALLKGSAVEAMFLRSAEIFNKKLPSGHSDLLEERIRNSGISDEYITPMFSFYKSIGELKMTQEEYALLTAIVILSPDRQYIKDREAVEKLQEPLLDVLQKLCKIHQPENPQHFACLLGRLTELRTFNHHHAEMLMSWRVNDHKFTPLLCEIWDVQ
# Vitamin D3 receptor (Homo sapiens), sequence (P11473 whole entry, looked up): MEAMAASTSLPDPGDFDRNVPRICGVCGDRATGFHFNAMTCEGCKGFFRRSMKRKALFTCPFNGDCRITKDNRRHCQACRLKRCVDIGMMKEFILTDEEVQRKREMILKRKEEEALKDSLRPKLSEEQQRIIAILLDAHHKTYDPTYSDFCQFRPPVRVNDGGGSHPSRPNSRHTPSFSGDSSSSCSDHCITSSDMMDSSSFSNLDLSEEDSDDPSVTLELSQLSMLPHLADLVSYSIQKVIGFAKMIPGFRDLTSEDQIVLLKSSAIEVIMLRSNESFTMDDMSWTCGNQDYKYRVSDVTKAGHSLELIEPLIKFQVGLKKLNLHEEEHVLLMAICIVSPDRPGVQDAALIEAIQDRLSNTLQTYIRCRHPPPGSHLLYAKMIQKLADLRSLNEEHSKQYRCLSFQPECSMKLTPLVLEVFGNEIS
SMILES,Potency [1],Potency [2],Potency [3],Potency [4],Potency [5],Potency [6],Potency [7],Potency [8],Potency [9],Potency [10],Potency [11],Potency [12],Potency [13],outcome [14],Potency [15],Potency [16],Potency [17],Potency [18],Potency [19],Potency [20]
O=C(CS)Nc1ccccc1,inactive,inactive,inactive,inactive,inactive,inactive,inactive,inactive,inactive,inactive,inactive,inactive,inactive,inactive,,,,,,
CN1C[C@H]2c3ccccc3Oc3ccc(Cl)cc3[C@@H]2C1,,inactive,,inactive,inactive,,inactive,,inactive,inactive,inactive,inactive,inactive,inactive,13.3 µM (active),inactive,,,,
CN1CCC(=C2c3ccccc3Sc3ccccc32)CC1,,inactive,inactive,,inactive,26.6 µM (active),inactive,,inactive,,inactive,,,inactive,inactive,inactive,29.8 µM (active),inactive,inactive,
O=C(O)C1(C(=O)Nc2ccc(Cl)cc2Cl)CC1,inactive,,,inactive,inactive,,,,,,inactive,inactive,,,,,inactive,inactive,,
O=C(Cl)c1cc(C(=O)Cl)cc(C(=O)Cl)c1,,inactive,,,inactive,inactive,inactive,inactive,inactive,inactive,inactive,inactive,,,inactive,inactive,,,,inactive
CCCCCCCCCCCCCCCCCCOS(=O)(=O)O,,,,61.1 µM (active),,49 µM (active),,54.9 µM (active),,,,,,inactive,inactive,,inactive,,,
O=C1[C@H]2CCCC[C@H]2C(=O)N1CCCCN1CCN(c2nsc3ccccc23)CC1,29.8 µM (active),,23.7 µM (active),inactive,inactive,inactive,inactive,inactive,inactive,,inactive,inactive,,,,,,inactive,,inactive
C=CCOC(=O)CCC1CCCCC1,,inactive,inactive,inactive,inactive,,inactive,inactive,inactive,inactive,inactive,,inactive,inactive,inactive,inactive,inactive,,inactive,inactive
Brc1c2ccccc2cc2ccccc12,inactive,49.5 µM (active),,,inactive,,,inactive,,inactive,,inactive,,inactive,,,inactive,,,inactive
COc1ccc(C(=O)Nc2nc3ccccc3c(NCc3ccccc3)c2C#N)cc1,,,,inactive,inactive,,,inactive,,inactive,inactive,inactive,,,7.7 µM (active),1.74 µM (active),,inactive,,inactive
COC(=O)C1=C(C)NC(COC(N)=O)=C(C(=O)OC(C)C)C1c1cccc(Cl)c1Cl (centres undefined),,21.3 µM (active),,inactive,inactive,inactive,,inactive,,inactive,,inactive,29.8 µM (active),,inactive,,,,,
Clc1ccc2c(c1)CCc1cccnc1C2=C1CCNCC1,,,,,,26.6 µM (active),inactive,15 µM (active),29.8 µM (active),,inactive,29.8 µM (active),inactive,,inactive,inactive,,inactive,29.8 µM (active),inactive
CCO[C@H](Cc1ccc(OCCc2ccc(OS(C)(=O)=O)cc2)cc1)C(=O)O,inactive,0.12 µM (active),,inactive,,inactive,11.9 µM (active),inactive,,inactive,,inactive,inactive,,,,,inactive,inactive,inactive
O=[N+]([O-])c1ccc(NCCO)c(OCCO)c1,,inactive,inactive,inactive,inactive,inactive,inactive,inactive,inactive,inactive,inactive,inactive,inactive,inactive,inactive,inactive,,inactive,,inactive
C[N+]1(C)CCC(OC(=O)C(O)(c2ccccc2)C2CCCC2)C1 (centres undefined),inactive,inactive,,inactive,inactive,inactive,inactive,inactive,,inactive,,inactive,,inactive,,,,inactive,,inactive
Cc1cc(N)c2cc(NC(=O)Nc3ccc4nc(C)cc(N)c4c3)ccc2n1,inactive,,,,inactive,,,,,,inactive,18.8 µM (active),inactive,inactive,,,inactive,,,
O=C(O)c1ccc(-n2nc(-c3ccccc3O)nc2-c2ccccc2O)cc1,,,,inactive,inactive,,,inactive,,,,inactive,inactive,inactive,inactive,,,,,
CC1(c2ccccc2)OC(C(=O)O)=CC1=O (centres undefined),inactive,inactive,inactive,inactive,inactive,inactive,inactive,inactive,inactive,,inactive,,,inactive,,inactive,,,,inactive
Cc1nn(C)c(Oc2ccccc2)c1/C=N/OCc1ccc(C(=O)OC(C)(C)C)cc1,,inactive,,,inactive,,,,,inactive,inactive,inactive,inactive,,inactive,,inactive,inactive,inactive,inactive
CCCCC1=NC2(CCCC2)C(=O)N1Cc1ccc(-c2ccccc2-c2nn[nH]n2)cc1,,,,inactive,inactive,inactive,inactive,inactive,inactive,inactive,inactive,,,,inactive,inactive,inactive,inactive,,inactive
